IDE cell activ = IDE (human) activation, cell-based | activation, % at 5.96 µM | HEK cells, FAbeta-B cleavage, fluorescence polarization; 0% vehicle, 100% cell-free pure enzyme wells | P14735 | 340,000 tested, 0.073% active;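 active = activation above the mean of all tested compounds plus 3 SD, set per screening campaign, cut at about 17% in these data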
NOD2 RIPK2 PPI = blocks binding of human NOD2 to RIPK2 | CHO BLA complementation NOD2-RIPK2, CCF4 ratio | inhibition, % at 4.98 µM | 360,000 tested, 0.38% active | AID 624267; in the data active = inhibition above about 21%;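 note: 0% = vehicle only and 100% = reference blocker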
TLR9-MyD88 inh = TLR9-MyD88 interaction inhibition; inhibition, % at 4.98 µM; AID 504734; Q9NR96+Q99836; CHO BLA complementation TLR9-MyD88, CCF4 FRET ratio; 340,000 tested, 0.21% active;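 active = inhibition above the mean over all tested compounds plus 3 SD, cut at about 21% in these data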;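 note: 0% = DMSO only wells and 100% = clavulanate BLA inhibitor control wells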
IDE inh = inhibits human insulin-degrading enzyme in HEK cells; FAbetaB cleavage, fluorescence polarization; inhibition, % at 5.59 µM; 320,000 tested, 0.41% active;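 active = percent inhibition above the average of all tested compounds plus 3 SD, set per screening campaign, cut at about 16% in these data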;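 note: IDE supplied by intact live HEK cells; FP after avidin binding of uncleaved biotin substrate so inhibition keeps polarization high; 0% = DMSO wells and 100% = 60 µM reference IDE inhibitor Ii1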
TLR4-MyD88 BLA = inhibitors of human TLR4-MyD88 binding; AID 861; O00206+Q99836; inhibition, % at 8.4 µM; 200,000 tested, 0.18% active; HeLa CL3-4 TLR4/MyD88 BLA complementation, FRET ratio; in the data active = inhibition above about 25%;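 note: 0% = vehicle and 100% = reference inhibitor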
NOD2-RIPK2 conf = NOD2-RIPK2 interaction inhibition confirmed | inhibition, % at 4.98 µM | CHO cells, NOD2-RIPK2 BLA complementation, CCF4 FRET | shares compounds with NOD2 RIPK2 PPI | AID 624370 | 1,200 tested, 70% active;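 active = mean inhibition across replicates above a set limit taken from the earlier primary screen, cut at about 21% in these data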;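 note: 0% = DMSO-only wells and the high end = clavulanate BLA-blocked wells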
BLA counter = NOD2-RIPK2 counterscreen BLA reporter activity. inhibition, % at 4.98 µM. 1,200 tested, 57% active. CHO BLA reporter, CCF4 FRET ratio. shares compounds with NOD2 RIPK2 PPI;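 active = mean inhibition above the low-control mean inhibition plus three low-control SD, cut at about 11% in these data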;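 note: 0% = DMSO only wells and 100% = clavulanate high control wells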
Numbers without * were called inactive; nt = not tested or not shown. This is a sample that favours compounds with a hit; in the whole collection about 0.87% have one here.

SMILES	IDE cell activ	NOD2 RIPK2 PPI	TLR9-MyD88 inh	IDE inh	TLR4-MyD88 BLA	NOD2-RIPK2 conf	BLA counter
ClCCN(CCCl)c1ccc(C=Cc2ccncn2)cc1	nt	63*	nt	nt	nt	47*	60*
COC(/C(C)=C/C=C/C(C)=C/c1coc(C)n1)C(C)C1CC(O)C2(C)OC2C=CC(C)C2CC(CC(=O)O2)CC2OC2C(=O)O1 (stereo unspecified)	4	-5	0	nt	nt	nt	nt
CC(=O)OC1C(O)C(C)OC(OC2C(OC(=O)C3CCC4C(C3)OC3(CC(OC(=O)/C=C/c5ccccc5)C(C)CO3)C43CO3)OC(C)C(O)C2OC(C)=O)C1O (stereo unspecified)	6	23*	9	nt	nt	28*	-5
N#Cc1ncc(N=Cc2ccc(N(CCCl)CCCl)cc2)s1	2	-5	0	nt	nt	nt	nt
O=S(=O)(c1ccccc1)C1CN1c1c(F)c(F)c(F)c(F)c1F (stereo unspecified)	nt	-7	nt	nt	nt	nt	nt
N#CC1=C(N)Oc2c(c(=O)sc3ccccc23)C1c1cccnc1 (stereo unspecified)	5	22*	0	4	-4	1	-3

Screens (PubChem)
